The values that follow come from the supplement of paper PMC10681739.

The target of assay [1] is T1, ETS1 (UniProt P14921).
T1 sequence: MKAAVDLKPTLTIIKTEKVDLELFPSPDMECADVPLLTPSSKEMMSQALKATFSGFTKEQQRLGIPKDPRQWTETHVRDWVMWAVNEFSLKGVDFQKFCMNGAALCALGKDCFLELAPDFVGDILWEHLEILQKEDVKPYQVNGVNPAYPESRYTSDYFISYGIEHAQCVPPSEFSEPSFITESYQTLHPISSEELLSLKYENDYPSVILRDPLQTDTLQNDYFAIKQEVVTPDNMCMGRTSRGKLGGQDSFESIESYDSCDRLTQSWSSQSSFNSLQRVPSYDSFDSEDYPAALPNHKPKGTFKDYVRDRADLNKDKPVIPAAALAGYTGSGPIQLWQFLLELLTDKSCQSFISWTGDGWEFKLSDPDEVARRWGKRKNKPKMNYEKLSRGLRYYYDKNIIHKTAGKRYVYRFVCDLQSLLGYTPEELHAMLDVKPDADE
Description: ETS1 binding intensity (PBM fluorescence), ETS1 alone (arbitrary fluorescence units); higher = stronger binding. The note with it: ETS1 concentration 1 nM; RUNX1 concentration 0 nM.

The target in assay [2] is T1, ETS1. Description: ETS1 binding intensity (PBM fluorescence) in presence of RUNX1, normalised to ETS1-only experiment (arbitrary fluorescence units); higher = stronger binding. Particulars: ETS1 concentration 1 nM; RUNX1 concentration 25 nM.

As for AGCACCCCACATCCTGCACCCCACAACCCAGATCCC, the values for the ETS1 binding intensity with ETS1 [1] and in the assay with ETS1 [2] were 510 and 546, respectively.

Take CCGAGACACATGGGATGTGGGCGGGAGGAGGAATTG: the ETS1 binding intensity with ETS1 [1] amounted to 715; in the assay with ETS1 [2], 941.

Turning to AGCAGATTTGCTGCAGGAAACCACCGAGTCTCACGG, the ETS1 binding intensity amounted to 1130 with ETS1 [1] and 1490 with ETS1 [2].

Take CTCGGCGCGACGGATATTCCCGTGACCGCCGGGTTC: the ETS1 binding intensity in the assay with ETS1 [1] worked out at 672; with ETS1 [2], 920.

CAGCCCTCTTCCTGCCTGTCTGTGGCTGGTGAGGTT: the ETS1 binding intensity in the assay with ETS1 [1] came out at 597; with ETS1 [2], 431.

Take TCACTCCTCTTCCTTCCTGCCACCCACAGGGTCAGC: the values for the ETS1 binding intensity in the assay with ETS1 [1] and in the assay with ETS1 [2] were 532 and 378, respectively.

Turning to AGCTGCGGAGCATCCGCTGCGGTCCTCGCCGAGACC, the ETS1 binding intensity with ETS1 [1] amounted to 450; in the assay with ETS1 [2], 453.

GCGATACGAGACTTCCTGCGGGCTCGTGACATCAGC: the ETS1 binding intensity with ETS1 [1] was found to be 518; with ETS1 [2] it was 650.

As to GGTGTTAGTAGTCAAGGAAGTGGTCACCCTTGACAG, the ETS1 binding intensity amounted to 1010 in the assay with ETS1 [1] and 2150 with ETS1 [2].

For ATGACTTCGAGGAAGTCTTCAGAAACCACAGGCTGA, the ETS1 binding intensity in the assay with ETS1 [1] came out at 405; with ETS1 [2], 1430.

For TGCGCCAGCCTTCCTGTCGTGGTCACCGGTGGCAGC, the figures for the ETS1 binding intensity in the assay with ETS1 [1] and with ETS1 [2] were 446 and 400, respectively.

For GCGCGCTTCCGCCTTCATGCTAGCAACGCCCGCAGT, the ETS1 binding intensity came out at 566 in the assay with ETS1 [1] and 560 in the assay with ETS1 [2].

For the sequence GCACGTGTTTCCTGGGGCTGCACCACAGCACCACAC, the ETS1 binding intensity with ETS1 [1] was 444; with ETS1 [2] it was 497.

Turning to AGGAGAGGATGTTGCTTGAAGGTGTGGTCTCCTCCA, the ETS1 binding intensity with ETS1 [1] came to 549; with ETS1 [2] it was 462.

Consider CGAAGAGGAAGCCCCTGTATCACCCCACAAGAAGCC, for which the figures for the ETS1 binding intensity in the assay with ETS1 [1] and with ETS1 [2] were 544 and 555, respectively.

As for TTGAAAAGGAAGTTCATTTGTACTGAGGTGGTTTTA, the values for the ETS1 binding intensity with ETS1 [1] and in the assay with ETS1 [2] were 602 and 698, respectively.

As to ACTCCGCCCCTTCCGCCTGGCGGTTCCACTTCTCGG, the ETS1 binding intensity with ETS1 [1] was found to be 480; in the assay with ETS1 [2], 456.

TGTTGCACATGTTCAGGATGTGGTAGACAGCTTTCA: the results for the ETS1 binding intensity with ETS1 [1] and with ETS1 [2] were 1410 and 3040, respectively.
